Sm TGR block = S. mansoni TGR enzyme inhibition. Potency, µM (top dose mostly 114 µM), without a hit: at the highest dose activity change, negative = inhibition, most hits filed as inhibitors. Q962Y6. purified TGR, DTNB reduction, TNB absorbance 405 nm. hit rate 3% among 360,000; also: nearly all actives have a fitted effect of over 60% in size
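Kinetic colorimetric format: TGR-catalysed, NADPH-driven DTNB reduction monitored via TNB absorbance. Enzyme dispensed at 20 nM; compound exposure 15 min at room temperature before reaction start.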
AmpC no deterg = blocks E. coli AmpC beta-lactamase in detergent-free assay; Potency, µM (titrated, usually from 57.1 µM), inactives show at the top dose activity change, negative = inhibition, usual class: inhibitors; AmpC nitrocefin hydrolysis, absorbance 480 nm, 0.0001% Triton; hit rate 0.52% among 330,000;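 also: plate controls were no compound for no effect and no enzyme for full effect; nearly all actives have a fitted effect of over 20% in size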
Target sequence (P00811 whole entry, looked up): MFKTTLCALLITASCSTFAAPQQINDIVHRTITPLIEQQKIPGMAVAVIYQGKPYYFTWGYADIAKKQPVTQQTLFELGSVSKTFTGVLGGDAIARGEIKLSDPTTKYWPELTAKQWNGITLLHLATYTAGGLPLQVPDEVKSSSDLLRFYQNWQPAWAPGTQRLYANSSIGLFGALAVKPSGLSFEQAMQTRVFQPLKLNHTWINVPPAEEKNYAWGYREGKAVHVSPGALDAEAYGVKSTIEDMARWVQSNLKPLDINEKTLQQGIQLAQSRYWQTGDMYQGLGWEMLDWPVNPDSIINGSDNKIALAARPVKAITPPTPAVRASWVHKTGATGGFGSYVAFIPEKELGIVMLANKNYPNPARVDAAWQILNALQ
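AmpC (5.3 nM in the dispensed reagent) in 20 mM phosphate pH 7.0 with 0.01% (detergent screen) or 0.0001% Triton X-100 was preincubated with compounds for 15 min at room temperature. Nitrocefin was then added from an 800 uM solution, and hydrolysis was followed at 480 nm.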
AmpC inh detg = inhibitors of E. coli AmpC beta-lactamase with detergent; P00811; AmpC hydrolysis of nitrocefin, absorbance 480 nm, 0.01% Triton; Potency, µM (doses to about 114 µM), without a hit: top-dose activity change, negative = inhibition, usual class: inhibitors; hit rate 0.041% among 370,000;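 also: 0% = no-compound wells and -100% = no-enzyme wells; nearly all actives have a fitted effect of over 25% in size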
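20 mM phosphate pH 7.0 + 0.01% (detergent screen) or 0.0001% Triton X-100; 5.3 nM AmpC reagent; cpd preinc 15 min RT; nitrocefin (800 uM stock) to start; A480 q20 s × 4 min; Activity was normalised to no-enzyme and no-compound control wells.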
AMA1 RON2 block = AMA1-RON2 (P. falciparum) interaction inhibition. AlphaScreen AMA1-biotinylated RON2 peptide binding. Potency, µM (top dose mostly 58.2 µM), for the others: at the highest dose activity change, negative = inhibition, hits mostly inhibitors. hit rate 0.2% among 360,000. AID 720542;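 also: 0% = vehicle wells and -100% = peptide control; nearly all actives have a fitted effect of over 45% in size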
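AMA1 (3D7) with his tag at 25 nM final met compounds first, then biotinylated RON2 peptide at 25 nM; detection used donor plus acceptor beads, 10 µg/mL apiece, read by AlphaScreen after 30 min at room temperature.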
FMDV inh = blocks foot and mouth disease virus; FMDV antiviral cell-based qHTS; Potency, µM (top dose mostly 57.9 µM), for the others: at the highest dose activity change, negative = inhibition, actives largely listed as inhibitors; hit rate 1.2% among 410,000; calls by dose curve; tested in HEK293T cells; also: read-out not given here; nearly all actives have a fitted effect of over 45% in size
Numbers without * were called inactive; ? = inconclusive; nt = not tested or not shown; [ ] = remark or other dose. Compounds with a hit are over-represented: about 4.1% of the library has one in this group of screens. Unless noted, calls follow the shape of the dose curve; as a rule, active = well fitted curve in the direction sought with a large enough effect; inconclusive = small, poorly fitted or top-dose-only effect, or another doubt; inactive = no such curve, though single readings can be large; an effect the other way counts as inactive or inconclusive. Unless noted, % is scaled to controls: 0 for no effect and ±100 for the full control effect; potency is read from the fitted curve at half-maximal effect.

SMILES	Sm TGR block	AmpC no deterg	AmpC inh detg	AMA1 RON2 block	FMDV inh
COc1cccc(C2CC(c3cccc(OC)c3)n3nc(N)nc3N2)c1 (centres undefined)	6%	?	?	13%	-2%
COc1ccc(C(c2c(O)ccc3ccccc23)N2CCOCC2)c(OC)c1 (centres undefined)	3.5µM*	-6%	-18%	?	-1%
Cc1cc(NC(=O)c2ccc3c(c2)C(=O)N(C2CCCCC2)C3=O)no1	0%	-5%	-3%	0%	-8%
CCOc1cccc(CNc2ccc(O)cc2)c1OCc1ccc(Cl)cc1Cl	?	-32%	-9%	-8%	?
CCOC(=O)c1[nH]c2c(c1Cc1ccccc1OC)C(=O)CC(c1ccc(OC)cc1)C2 (centres undefined)	-2%	nt	13%	nt	23%
CC1(C)CC(=O)c2c(oc3ccc(NS(=O)(=O)c4cccc5cccnc45)cc23)C1	12%	-2%	6%	7%	11µM*
O=C(COC(=O)C1(c2ccc(F)cc2)CCCC1)NCc1ccc2c(c1)OCO2	6%	30%	-1%	-9%	40µM*
Cc1cccc(N2CCN(C(=O)c3cc4c(=O)n(C)c5ccccc5c4n3C)CC2)c1C	2%	-9%	?	7%	32µM*
COc1ccc(-n2nc(C#N)c(Cl)cc2=O)cc1	2.5µM*	-13%	-9%	-27%	22µM*
COc1ccccc1-c1cc(C(=O)N2CCN(c3ccccc3OC)CC2)no1	9%	130%	-12%	-13%	-3%
COc1ccc(CCN2C(=O)c3cccc4c(C(=O)N5CCCCC5)ccc(c34)C2=O)cc1OC	-1%	0%	?	5%	14µM*
N#Cc1c(-c2c(Cl)cccc2Cl)noc1/C=C/Nc1ccc(C(=O)O)cc1	-34%	18µM*	2%	14%	8%
COc1ccc(OC)c(NC(=O)CSc2sc3c(O)cc(=O)[nH]c3c2C#N)c1	?	-20%	4%	?	12%
COc1cccc(N2CCN(CC(=O)N3CCN(S(=O)(=O)c4ccc(Cl)cc4)CC3)CC2)c1	5%	325%	3%	-23%	-25%
CCCC1NC(C(=O)O)Cc2c1[nH]c1ccccc21 (centres undefined)	45µM*	-22%	-9%	3%	-4%
COc1ccc(CCNC(=O)CCN2C(=O)c3cccc4cccc(c34)C2=O)cc1OC	13%	-8%	?	-2%	-12%
COC(=O)C1CCN(C(=O)c2cc(-c3ccc(Cl)s3)nc3ccccc23)CC1	2%	201%	-5%	2%	35µM*
Cc1ccc(S(=O)(=O)c2nc(C)oc2NCc2ccccc2)cc1	2µM*	-60%	50µM*	nt	nt
CC(=O)OCCNc1cc(SC(C)C)c2nonc2c1[N+](=O)[O-]	-23%	6%	-3%	2%	?
COc1ccccc1C(=O)Nc1ccc(C(=O)OCc2cc(=O)n3ccsc3n2)cc1	0%	nt	9%	nt	-28%
c1ccc(-c2cc3c(N4CCN(c5ccccc5)CC4)ncnc3s2)cc1	12%	-27%	-3%	-29%	32µM*
CCN1C(=O)[C@@H]2[C@@H](c3ccc(-c4ccc(Cl)c(Cl)c4)c(OC)c3)N3CCC[C@@]3(C(=O)OC)[C@@H]2C1=O	35µM*	198%	-1%	?	-29%
CCOC(=O)c1ccc(N2C(=O)c3[nH]nc(-c4ccc(C)cc4)c3C2c2cccc(F)c2)cc1 (centres undefined)	-4%	nt	4%	nt	?
CCCCN(CCCC)c1nc(-c2ccncc2)nc2ccccc12	5%	-19%	3%	17%	28µM*
O=c1[nH]c2c(s1)C(c1cccnc1)C1C3CCC(C3)C1S2 (centres undefined)	-19%	-28%	-4%	-4%	-5%
SMILES	Sm TGR block	AmpC no deterg	AmpC inh detg	AMA1 RON2 block	FMDV inh
CN(Cc1ccc2c(c1)OCCO2)C(=O)CSc1ncnc2sccc12	nt	-20%	nt	-4%	40µM*
O=C(CSc1n[nH]c(-c2ccccc2Cl)n1)NCc1ccc(F)cc1	-1%	nt	25%	nt	-18%
O=C1/C(=C/c2cccnc2)CCC/C1=C\c1cccnc1	40µM*	-6%	-13%	0%	?
COc1ccc(-n2c(CCC(=O)O)ccc2-c2ccccc2)c(OC)c1	8.9µM*	nt	-6%	nt	7%
COc1ccc(C(=O)COC(=O)/C=C/c2ccco2)cc1F	22µM*	-29%	-2%	-6%	30%
CC1(C)S[C@@H]2[C@H](NC(=O)COc3ccccc3)C(=O)N2C1C(=O)OCc1cc2ccccc2n1S(=O)(=O)c1ccccc1 (some centres undefined)	-14%	8.9µM*	?	nt	nt
Cc1oc2cc3oc(=O)c(CCC(=O)NCCc4ccccc4F)c(C)c3cc2c1C	-6%	nt	0%	nt	32%
O=C(O)c1ccccc1Nc1cc(Cl)c2nonc2c1[N+](=O)[O-]	0.45µM*	-10%	-2%	9%	?
COc1cc(NC(=O)CSc2ccc(-c3sc(-c4ccccc4)nc3C)nn2)cc(OC)c1	4%	nt	?	nt	-8%
CC1=NOC(=O)/C1=C/c1ccc(-c2ccc(Cl)cc2)o1	-35%	-30%	?	nt	nt
c1ccc(-c2nnc(CN3CCCc4ccccc43)o2)cc1	40µM*	3%	?	15%	8%
O=C1NC(=O)/C(=C\c2ccc(Sc3ccc(Cl)cc3)o2)N1	50µM*	-41%	?	-14%	-22%
CCN1C(=O)c2ccccc2S(=O)(=O)c2ccc(C(=O)NC(C)C)cc21	-14%	-14%	1%	-7%	9%
CC(NC(=O)c1cc(F)ccc1F)c1nnc2n1CCN(Cc1ccco1)CC2 (centres undefined)	nt	nt	nt	nt	-2%
CCN1CCN(CCCNC(=O)c2ccc3c(c2)NC(=O)c2ccccc2S3)CC1	-31%	4µM*	1%	8%	-24%
Cc1ccc(NC(=O)/C(=C\c2ccco2)NC(=O)c2ccco2)cc1	45µM*	30%	-2%	-3%	13%
CC(C)Cc1nn2cc(-c3cccc(Br)c3)nc2s1	2%	nt	17%	nt	-11%
O=C1CC(N2CCOCC2)C(=O)N1CCN1C(=O)CC(N2CCOCC2)C1=O (centres undefined)	-24%	-8%	-11%	21%	11%
O=C(NC1CCCCCC1)c1ccc(Br)o1	1%	205%	-13%	-8%	31%
COC(=O)CSc1nnc2n(-c3ccccc3)c(=O)c3c4c(sc3n12)COC(C(C)C)C4 (centres undefined)	1%	nt	2%	nt	-2%
Cc1ccc(NC2=NC(c3ccc(F)cc3)n3c(nc(C)cc3=O)N2)c(C)c1 (centres undefined)	1%	-13%	-4%	0%	18%
COc1ccc(OC)c(C2NC(=O)N(C)C(C)=C2C(=O)OCc2ccccc2)c1 (centres undefined)	5%	40%	2%	-1%	?
COc1cccc(NC(=O)CSc2ccc(-c3ccco3)nn2)c1	40µM*	-31%	11%	-8%	-14%

Bioassay records deposited in PubChem BioAssay by National Center for Advancing Translational Sciences (NCATS).
